Inconclusive results are not listed. Where a call stands in place of a potency, no number is given. Activity calls are given as the source filed them. Calls follow the shape of the dose curve; as a rule, active = well fitted cell-killing curve with a large enough effect in the repeat runs; inconclusive = weak or mixed curves, or effect the other way; inactive = flat fitted curve, though single readings scatter.
Assay: Caspase-3/7 induction in HepG2 cells by small molecules, qHTS cell viability counter screen (AID 1346981); also: nearly all actives have a fitted effect of over 30% in size
Conditions: CellTiter-Fluor fluorescence, 17 h; series mostly up to 92.4 µM
Description: U.S. Tox21 Program National Center for Advancing Translational Sciences [NCATS] NIH Chemical Genomics Center [NCGC] U.S. Environmental Protection Agency [EPA] National Institutes of Environmental Health Sciences [NIEHS] National Toxicology Program [NTP] U.S. Food and Drug Administration [FDA] Tox21 Assay Overview: Apoptosis is a process of programmed cell death and plays a central role in the development of multicellular organisms. It is a highly regulated process and induces cell death by activating caspases, which are the members of cysteine aspartic acid-specific protease (caspase) family. Caspases involved in apoptosis are classified by their mechanism of action as initiator caspases (caspase-2, -8, -9 and -10) and executioner caspases (caspase-3, -6, and -7). Inhibition of apoptosis results in number of cancers, autoimmune diseases, inflammatory diseases and viral infection. To identify small molecule compounds that induce apoptosis, a homogeneous, luminescent Caspase-Glo 3/7 assay was used. Wild type HepG2 cells were used to screen Tox21 libraries for identifying caspase-3/7 activity inducers. Also cytotoxicity of the compounds was tested in parallel by measuring the cell viability using CellTiter-Fluor assay system in the same wells.
Tox21 Assay Protocol Summary: HepG2 cells were dispensed at 2,000 per well in 5uL of culture medium into white solid bottom 1536-well plates (Corning Life Sciences, Corning, NY) using a Multidrop Combi (Thermo Scientific, Waltham, MA) dispenser. The assay plates were incubated at 37 C and 5% CO2 for 5hr, and then 23nL of compounds dissolved in DMSO and positive control were transferred using a Pintool station ([…], San Diego, CA). The assay plates were incubated at 37C and 5% CO2 for 17hr. For cytotoxicity read, after 16hr incubation at 37C, 1uL CellTiter-Fluor reagent (Promega Corporation, Madison, WI) was added to each well of the assay plates using Flying Reagent Dispenser (FRD, Aurora Discovery, San Diego, CA). After 1hr incubation at 37C and 5% CO2, the fluorescence signal was quantified using a ViewLux plate reader (PerkinElmer, Shelton, CT).
Potency is read from the fitted curve at half-maximal effect.

| Structure (SMILES) | Potency |
| --- | --- |
| CCCCCC | inactive |
| CCCOC(=O)c1c(Cl)c(Cl)c(Cl)c(Cl)c1C(=O)OCCC | inactive |
| CCCCC(CC)COS(=O)(=O)O (stereo not given) | inactive |
| Cc1ccc(NC(=O)N(C)C)cc1NC(=O)N(C)C | inactive |
| C1=CCC2CC=CC2C1 (stereo not given) | inactive |
| CCCCCCCCCCCCCOS(=O)(=O)O | inactive |
| CC[C@H]1OC(=O)[C@H](C)[C@@H](O[C@H]2C[C@@](C)(OC)[C@@H](O)[C@H](C)O2)[C@H](C)[C@@H](O[C@@H]2O[C@H](C)C[C@H](N(C)C)[C@H]2O)[C@](C)(O)C[C@@H](C)/C(=N\OCOCCOC)[C@H](C)[C@@H](O)[C@]1(C)O | 25.5 µM (active) |
| O=C(O)c1ccc(O)cc1O | inactive |
| CC(CCc1ccc(O)cc1)NCCc1ccc(O)c(O)c1 (stereo not given) | inactive |
| CCCCCCCCCCCC(=O)OCC(O)CO (stereo not given) | inactive |
| O=C(O)CCCc1c[nH]c2ccccc12 | inactive |
| C=CC(=O)NC(C)C | inactive |
| CC(=O)OCC(=O)[C@@]1(OC(C)=O)[C@@H](C)C[C@H]2[C@@H]3C[C@H](F)C4=CC(=O)C=C[C@]4(C)[C@@]3(F)[C@@H](O)C[C@@]21C | inactive |
| CC1CCC(C(C)CS)CC1S (stereo not given) | inactive |
| Cc1ccc(S(=O)(=O)NC(=O)NC2CCCCC2)cc1 | inactive |
| O=C(O)c1cc(Cl)cc(Cl)c1O | inactive |
| CC1CCCO1 (stereo not given) | inactive |
| Oc1ccc2c(c1)Cc1ccccc1-2 | inactive |
| CCCC(=O)OC(=O)CCC | inactive |
| Cc1c(C2(c3cc(Br)c(O)c(Br)c3C)OS(=O)(=O)c3ccccc32)cc(Br)c(O)c1Br | 18.8 µM (active) |

| Structure (SMILES) | Potency |
| --- | --- |
| C/C(C=O)=C\c1ccccc1 | inactive |
| CC(C)c1ccc(C#N)cc1 | inactive |
| CC(C)N=C=NC(C)C | inactive |
| SCCc1cnccn1 | inactive |
| CC(CN(CCN(CC(C)OCCO)CC(C)OCCO)CC(C)OCCO)OCCO (stereo not given) | inactive |
| Oc1cccc2[nH]ccc12 | inactive |
| Nc1ccc(NC(=O)c2ccc(N)cc2)cc1 | inactive |
| CC(C)OC(=O)c1ccccc1C(=O)OC(C)C | inactive |
| N[C@@H](Cc1cc(I)c(O)c(I)c1)C(=O)O | inactive |
| CC(=O)c1ccc[nH]1 | inactive |
| Nc1ccc(N=Nc2ccc(N)cc2)cc1 | 27.3 µM (active) |
| CC(=O)OCCC1CCCCC1 | inactive |
| COC(=O)Nc1nc2ccc(C(=O)C3CC3)cc2[nH]1 | inactive |
| COC(=O)CC(C(C)=O)C(=O)OC (stereo not given) | inactive |
| COC(=O)c1sccc1S(N)(=O)=O | inactive |
| CNCc1ccc(NC(=O)c2c[nH]c3c2C(=O)CCC3)cc1 | inactive |
| CCN(CC)CCOc1ccccc1C(=O)CCc1ccccc1 | inactive |
| COc1ccc2nc(S(=O)Cc3ncc(C)c(OC)c3C)[nH]c2c1 (stereo not given) | inactive |
| COc1ccc(C)cc1 | inactive |
| O=C(c1ccccc1)c1ccc(O)cc1 | inactive |

Source: PubChem BioAssay (Tox21)
